# This is one part of the list. Calls of active or inactive are those of the source. The rule behind the calls is not given here.
# Test: Assay for Inhibitors of Influenza NS1 Protein Function: Influenza virus replication assay in MDCK cells infected with virus A/PR/8/34
# Conditions: MDCK infected influenza A/PR/8/34, virus titer TCID50, at 5 µM; viability: measured here: MDCK cell viability, stronger effect = higher value; virus titer (log TCID50): stronger effect = lower value
# Excerpt: NIH Chemical Genomics Center [NCGC]
# NIH Molecular Libraries Probe Centers Network [MLPCN]
# Assay Submitter (PI): Daniel Engel
# Influenza is a world-wide public health problem and emerging forms of the virus have the potential to cause a pandemic of equal or greater magnitude to the outbreaks recorded in 1918, 1957 or 1968. Vaccine development is proceeding and there also exist two classes of anti-influenza compounds. However these therapeutic modalities are neither fully effective nor widely enough available to fulfill global needs. In addition their potential usefulness against newly emergent strains is not known. Efforts are needed to develop novel agents against influenza virus, including broad-spectrum agents. Identification of small molecules that inhibit NS1 function either directly or by interfering with specific cellular pathways may be a key to increasing our defense against the virus.
# We have miniaturized and optimized a cell based assay in which NS1 from influenza A is expressed in the budding yeast S. cerevisiae. NS1 is a multi-functional protein that counters the host innate immune response and facilitates viral versus cellular gene expression. Expression of NS1 causes a pronounced slow growth phenotype in yeast due to its intrinsic molecular activities. Small molecules that suppress the slow growth phenotype can be identified by a straightforward growth recovery assay using optical density (OD) as the measurement. The same yeast strain not expressing NS1 was used as positive control in the yeast growth recovery assay. The present experiment attempted to confirm the activity of compounds observed in the primary screen.
# This assay confirms the activity of compounds from the primary screen by measuring their affect on viral replication.
# Protocol details are given in Basu et al. J. Vir. 83(4):1881-1891 2009. […] All media and sera were from Invitrogen. […] Confluent cell monolayers were infected at a multiplicity of infection (MOI) of 0.1 for 48 h in the presence or absence of 5uM compound. Compounds were added at the beginning of infection and were present throughout the infection. After 48 h virus titers were determined by standard TCID50 analysis.
Structure (SMILES),virus titer (log TCID50),viability
CCCc1cc(=O)[nH]c(SCC(=O)c2cc(C)n(CCC)c2C)n1,7.5 log10 TCID50 (active),95.4%
Cc1ccc(Cn2c(C)nc3c(c2=O)c2nc4ccccc4nc2n3Cc2ccco2)cc1,7.5 log10 TCID50 (active),101%
O=C1c2cccc(OCC(=O)N3N=C(c4cccs4)CC3c3ccc(F)cc3)c2CCN1Cc1ccccc1 (stereo not given),8.5 log10 TCID50 (inactive),91%
Cc1cc(C)c2cc(CN(Cc3nnnn3Cc3ccc(F)cc3)C3CCCC3)c(=O)[nH]c2c1,8.5 log10 TCID50 (inactive),103%
O=c1cc(O)nc(SCc2ccccc2Cl)[nH]1,7.66 log10 TCID50 (inactive),104%
